Screening results as filed in PubChem.
Most compounds without a hit are left out; they make up all but 19% or so of the library.
DT40 TDP1 no CPT = qHTS for Inhibitors of human tyrosyl-DNA phosphodiesterase 1 (TDP1): qHTS in cells in absence of CPT; Potency, µM (doses to about 46.2 µM), inactives show at the highest dose activity change, negative = growth inhibition, hits mostly inhibitors; DT40 Tdp1-/- hTDP1 cells, no CPT, ATP luminescence, 48 h; 15% of 420,000 active; AID 686978, 2013; note: potency is the fitted concentration of half-maximal effect; % is set by controls: 0 for no effect and ±100 for the full control effect; nearly all actives have a fitted effect of over 55% in size
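Readout: luminescence from CellTiter-Glo after 30 min in the dark at RT. Cells: DT40 Tdp1-/- with stable hTDP1, 400/well. Exposure: compounds alone, ≥48 hr, 37 °C.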
HepG2 viability = kills HepG2 cells in TGF-b inhibitor counter-screen | HepG2 CAGA-GFP viability, ATP luminescence, 18 h | Potency, µM (top dose mostly 46.1 µM), for inactives: at the top dose activity change, negative = cytotoxicity, actives largely listed as cytotoxic | 0.76% of 410,000 active; note: potency is the fitted concentration of half-maximal effect
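HepG2 CAGA-GFP cells (1000/well, DMEM with 1% FBS) received compound, then TGF-beta at 500 pg/mL final, and were incubated 18 hours at 37 degrees C. Viability was read by CellTiter-Glo luminescence. Media-only wells were set as complete cell-killing and DMSO as no toxicity.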
DT40 TDP1 CPT = DT40-hTDP1 cell growth loss with CPT; chicken DT40 Tdp1-/-;hTDP1 cells + 20 nM CPT, ATP luminescence, 48 h; Potency, µM (doses to about 46.2 µM), for the others: at the highest dose activity change, negative = growth inhibition, most hits filed as inhibitors; 12% of 420,000 active; AID 686979; note: potency is the fitted concentration of half-maximal effect; % is set by controls: 0 for no effect and ±100 for the full control effect; nearly all actives have a fitted effect of over 55% in size
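Chicken DT40 Tdp1-/- cells stably complemented with human TDP1 were seeded at 400 cells/well in medium containing 20 nM camptothecin, exposed to pin-transferred compounds, and grown at 37 °C for at least 48 hr. Viability was read as ATP luminescence.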
IL1B secr inh = inflammasome signaling inhibition, IL-1 beta readout; THP-1 LPS/ATP IL-1B secretion, AlphaLISA, 16 h; hits give low values; activity change, % at 57.5 µM; 4.7% of 360,000 active; in the data active = activity change below about -50%; inconclusive = mostly about -30% to -49%; note: % is set by controls: 0 for no effect and ±100 for the full control effect
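THP-1 cells pretreated 1 hr with compounds (up to 57.5 uM final), then stimulated with LPS (250 ng/mL final) plus ATP (1.25 mM final); secreted IL-1B measured by AlphaLISA after 16 hr, decreased signal indicating inhibition.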
TGFb SMAD3 inh = inhibitors of TGF-b signaling; HepG2 CAGA-GFP TGF-b/SMAD3 reporter, GFP fluorescence, 18 h; TGF-beta stimulated, 500 pg/mL final; 1.2% of 410,000 active; Potency, µM (top dose mostly 46.1 µM), for inactives: top-dose activity, negative = inhibition, most hits filed as inhibitors; note: potency is the fitted concentration of half-maximal effect; % is set by controls: 0 for no effect and ±100 for the full control effect; nearly all actives have a fitted effect of over 65% in size
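Read-out: total well GFP (ex488/em500-530) summed from mean per-cell fluorescence. Cells: HEPG2 CAGA-GFP, 1% FBS DMEM, 18 h at 37 degrees C with 500 pg/mL final TGF-beta. Unstimulated wells served as the full-inhibition control; stimulated DMSO wells = 0%.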
ASM inhibitor = blocks human secretory acid sphingomyelinase. P17405. placental ASM, HMU-PC fluorogenic substrate, 60 min. Potency, µM (top dose mostly 57.5 µM), without a hit: top-dose activity change, negative = inhibition, usual class: inhibitors. 0.006% of 340,000 active; note: potency is the fitted concentration of half-maximal effect
Target sequence (P17405 47-631 limits assumed): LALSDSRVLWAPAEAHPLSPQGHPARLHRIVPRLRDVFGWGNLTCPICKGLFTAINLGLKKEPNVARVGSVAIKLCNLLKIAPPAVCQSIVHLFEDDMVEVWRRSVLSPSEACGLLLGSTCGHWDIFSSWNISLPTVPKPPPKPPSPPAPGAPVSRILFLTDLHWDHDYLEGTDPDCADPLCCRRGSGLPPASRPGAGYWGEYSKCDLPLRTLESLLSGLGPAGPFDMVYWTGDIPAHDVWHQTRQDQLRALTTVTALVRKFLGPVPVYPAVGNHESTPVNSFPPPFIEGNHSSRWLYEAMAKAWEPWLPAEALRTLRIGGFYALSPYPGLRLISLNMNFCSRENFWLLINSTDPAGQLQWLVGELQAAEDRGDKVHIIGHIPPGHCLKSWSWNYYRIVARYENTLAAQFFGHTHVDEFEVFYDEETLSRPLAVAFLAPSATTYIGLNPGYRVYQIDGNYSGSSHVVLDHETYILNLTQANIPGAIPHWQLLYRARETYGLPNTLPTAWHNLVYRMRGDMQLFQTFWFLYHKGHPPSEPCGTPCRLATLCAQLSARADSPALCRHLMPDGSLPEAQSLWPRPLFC
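Fluorogenic HMU-PC substrate (9 uM final) is turned over by placental ASM in 60 min at 37 C after a 10 min compound preincubation. Reaction ended by alkaline stop (pH 10), with fluorescence read at 386/447 nm.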
Numbers without * were called inactive. Unless noted, calls come from the whole dose curve; as a rule, active = well fitted curve in the direction sought with a large enough effect; inconclusive = small, poorly fitted or top-dose-only effect, or another doubt; inactive = no such curve, though single readings can be large; an effect the other way counts as inactive or inconclusive.

Cc1cc(Br)ccc1OCCCCN1CCCCC1 was read as DT40 TDP1 no CPT inconclusive, HepG2 viability -28.6%, DT40 TDP1 CPT inconclusive, IL1B secr inh -57.8*, TGFb SMAD3 inh -13.1% and ASM inhibitor 0.5%.
Screening COc1ccc(OC)c(Nc2nc(N)nc(-c3cc4ccccc4o3)n2)c1 returned DT40 TDP1 no CPT 18.4µM*, HepG2 viability -70.5%, DT40 TDP1 CPT inconclusive, IL1B secr inh -5.9, TGFb SMAD3 inh inconclusive and ASM inhibitor 12.0%.
For O=c1onc(-c2ccccc2)n1-c1cc(Cl)cc(Cl)c1 the results were DT40 TDP1 no CPT -11.9%, HepG2 viability 20.7%, DT40 TDP1 CPT 18.0%, IL1B secr inh 27.9, TGFb SMAD3 inh 0.2% and ASM inhibitor -1.8%.
CC(OC(=O)c1snc(C(=O)NC2CCCCC2)c1N)C(=O)NC(C)(C)C (stereo not given) was read as DT40 TDP1 no CPT 12.6µM*, HepG2 viability -34.4%, DT40 TDP1 CPT 14.1µM*, IL1B secr inh 0.0, TGFb SMAD3 inh -18.3% and ASM inhibitor 318.3%.
For CC1CCCCC1NC(=O)CSc1nnc(CC(=O)Nc2ccccc2F)n1C (stereo not given) the results were DT40 TDP1 no CPT 5.4%, HepG2 viability 0.1%, DT40 TDP1 CPT 13.6%, IL1B secr inh 8.4, TGFb SMAD3 inh 17.6% and ASM inhibitor 1.4%.
Cc1nc2c(OCc3ccc(Cl)cc3Cl)cccn2c1N(C)Cc1cccs1 was read as DT40 TDP1 no CPT inconclusive, HepG2 viability 11.2µM*, DT40 TDP1 CPT inconclusive, IL1B secr inh inconclusive and TGFb SMAD3 inh inconclusive.
Screening COc1ccc(CCNC(=O)c2cn3ccc(C)cc3n2)cc1OC returned DT40 TDP1 no CPT 16.4µM*, HepG2 viability 3.7%, DT40 TDP1 CPT inconclusive, IL1B secr inh 21.6, TGFb SMAD3 inh 0.8% and ASM inhibitor 4.6%.
O=C1c2ccccc2NC(c2ccc(O)cc2)N1Cc1ccco1 (stereo not given) was read as DT40 TDP1 no CPT inconclusive, HepG2 viability -1.9%, DT40 TDP1 CPT -2.0%, IL1B secr inh -3.2, TGFb SMAD3 inh 25.7% and ASM inhibitor 22.7%.
For Clc1ccccc1-c1nc2nc3ccccc3nc2n1-c1ccc2c(c1)OCO2 the results were DT40 TDP1 no CPT 23.1µM*, HepG2 viability 6.8%, DT40 TDP1 CPT inconclusive, IL1B secr inh -9.5, TGFb SMAD3 inh -17.9% and ASM inhibitor -3.8%.
`O=C(CSc1nnc(-c2cnccn2)n1Cc1ccco1)c1ccccc1` gave DT40 TDP1 no CPT -6.2%, HepG2 viability -5.2%, DT40 TDP1 CPT -14.1%, IL1B secr inh -7.7, TGFb SMAD3 inh -25.8% and ASM inhibitor -2.2%.
`CC(=O)C1=C(C)NC(SCC(N)=O)=C(C#N)C1c1ccco1` (stereo not given) gave DT40 TDP1 no CPT 19.7%, HepG2 viability 0.0%, DT40 TDP1 CPT 26.1%, IL1B secr inh -12.3, TGFb SMAD3 inh 5.1% and ASM inhibitor 15.3%.
Screening O=C(Nc1ccncc1)c1ccc2c(c1)S(=O)(=O)c1ccccc1C2=O returned DT40 TDP1 no CPT 11.6µM*, HepG2 viability -13.8%, DT40 TDP1 CPT 14.6µM*, IL1B secr inh 1.9, TGFb SMAD3 inh -8.8% and ASM inhibitor 2.0%.
CCCOc1ccc2oc(=O)c3c(c2c1)CCCN3C(=O)CN1CCc2ccccc2C1 was read as DT40 TDP1 no CPT 23.1µM*, HepG2 viability -8.0%, DT40 TDP1 CPT inconclusive, IL1B secr inh 39.7, TGFb SMAD3 inh -29.2% and ASM inhibitor 4.2%.
COc1cc(-c2nc3ccc4ccccc4c3c3c2CCC3)cc(OC)c1OC was read as DT40 TDP1 no CPT inconclusive, HepG2 viability -7.1%, DT40 TDP1 CPT inconclusive, IL1B secr inh -0.8, TGFb SMAD3 inh 6.3% and ASM inhibitor 0.8%.
`CC1(C(=O)Nc2cccc3c2CCCC3)CCN1C(=O)CCC1CCCC1` (stereo not given) gave DT40 TDP1 no CPT inconclusive, HepG2 viability -39.1%, DT40 TDP1 CPT 20.6µM*, IL1B secr inh 15.3 and TGFb SMAD3 inh inconclusive.
For Oc1ccc(N=Nc2ccc3c(c2)OCCO3)c(O)c1 the results were DT40 TDP1 no CPT inconclusive, HepG2 viability -42.7%, DT40 TDP1 CPT inconclusive, IL1B secr inh -12.5, TGFb SMAD3 inh -17.0% and ASM inhibitor -3.9%.
`O=C(NCCS(=O)(=O)NCC1CCCO1)c1ccccc1` (stereo not given) gave DT40 TDP1 no CPT -16.3%, HepG2 viability -34.5%, DT40 TDP1 CPT 5.5%, IL1B secr inh -3.8, TGFb SMAD3 inh -1.1% and ASM inhibitor 1.6%.
Screening COC(=O)c1ccc(N2C(c3ccsc3)=Cc3cc4c(cc3C2CC(=O)c2ccco2)OCO4)cc1 (stereo not given) returned DT40 TDP1 no CPT 14.6µM*, DT40 TDP1 CPT 20.6µM* and IL1B secr inh 9.0.
For Cc1ccc(S(=O)(=O)NCCc2cn3c(C)csc3n2)cc1 the results were DT40 TDP1 no CPT -23.8%, HepG2 viability -0.6%, DT40 TDP1 CPT 0.0% and TGFb SMAD3 inh -3.3%.
For CCCN1CNc2c(c(=O)[nH]c(=S)n2CCc2cccc(OC)c2OC)C1 the results were DT40 TDP1 no CPT -29.0% and DT40 TDP1 CPT -14.6%.
For O=C(Nc1ccc2c(c1)OCCO2)c1c(F)c(F)c(F)c(F)c1F the results were DT40 TDP1 no CPT inconclusive, HepG2 viability -9.5%, DT40 TDP1 CPT 18.4µM*, IL1B secr inh -14.0, TGFb SMAD3 inh -0.1% and ASM inhibitor -0.7%.
`COC(=O)c1ccc(NC(=O)c2ccccc2N(C)S(=O)(=O)c2ccccc2)cc1` gave DT40 TDP1 no CPT 20.6µM*, HepG2 viability -2.4%, DT40 TDP1 CPT inconclusive, IL1B secr inh -19.3, TGFb SMAD3 inh -5.9% and ASM inhibitor -3.2%.
`NS(=O)(=O)c1ccc(NC(=O)Nc2ccccc2)cc1` gave DT40 TDP1 no CPT -15.7%, HepG2 viability -7.5%, DT40 TDP1 CPT 0.6%, TGFb SMAD3 inh 5.1% and ASM inhibitor -0.8%.
CC1(C)C(=O)OC(c2cccn2-c2ccc([N+](=O)[O-])cc2)C(C)(C)C1=O (stereo not given) was read as DT40 TDP1 no CPT 23.1µM*, HepG2 viability -25.4%, DT40 TDP1 CPT 14.6µM*, IL1B secr inh -9.4, TGFb SMAD3 inh -3.0% and ASM inhibitor 0.1%.
